Data published in PubChem BioAssay.
Values joined by “and” are separate entries in the source; they are usually repeats but may differ in a detail not shown here. Equal entries are not always repeated. Active and inactive are the calls of the source.

What was measured:
[1] = binders of probe aFSTL3 on microarray, primary screen, stem cell growth factor project, biochemical, small-molecule microarray, fluorescence 635/667 (AID 1064); details: higher = more signal;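 note: measures binding of the biotinylated anti-FSTL3 antibody to printed compounds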
[2] = binders from COS7 lysate, DM2A8 probe, primary screen, torsin A project, cell lysate, small-molecule microarray, fluorescence 635/667 (AID 1065); details: higher = more signal, COS7 lysate expressing mutant human TOR1A
[3] = binders of probe aFGF2 on microarray, primary screen, stem cell growth factor project, biochemical, small-molecule microarray, fluorescence 635/667 (AID 1067); details: higher = more signal;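 note: measures binding of biotinylated aFGF2 protein to printed compounds on slides; z-score merges feature fluorescence and signal-to-noise across triplicate slides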
[4] = binders of probe aFGF10 on microarray, primary screen, stem cell growth factor project, biochemical, small-molecule microarray, fluorescence 635/667 (AID 1071); details: higher = more signal;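 note: score merges 667 nm spot intensity and signal to noise from triplicate slides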
[5] = target: Neurogenic locus notch homolog protein 2 (Homo sapiens) (UniProt Q04721); experiment: Notch2 binders on small-molecule microarrays, primary screen, biochemical, small-molecule microarray, 635 nm fluorescence, stem cell growth factors (AID 1073); details: Notch2 binding, higher = more signal
Sequence of Neurogenic locus notch homolog protein 2 (Homo sapiens) (Q04721 whole entry, looked up, canonical isoform): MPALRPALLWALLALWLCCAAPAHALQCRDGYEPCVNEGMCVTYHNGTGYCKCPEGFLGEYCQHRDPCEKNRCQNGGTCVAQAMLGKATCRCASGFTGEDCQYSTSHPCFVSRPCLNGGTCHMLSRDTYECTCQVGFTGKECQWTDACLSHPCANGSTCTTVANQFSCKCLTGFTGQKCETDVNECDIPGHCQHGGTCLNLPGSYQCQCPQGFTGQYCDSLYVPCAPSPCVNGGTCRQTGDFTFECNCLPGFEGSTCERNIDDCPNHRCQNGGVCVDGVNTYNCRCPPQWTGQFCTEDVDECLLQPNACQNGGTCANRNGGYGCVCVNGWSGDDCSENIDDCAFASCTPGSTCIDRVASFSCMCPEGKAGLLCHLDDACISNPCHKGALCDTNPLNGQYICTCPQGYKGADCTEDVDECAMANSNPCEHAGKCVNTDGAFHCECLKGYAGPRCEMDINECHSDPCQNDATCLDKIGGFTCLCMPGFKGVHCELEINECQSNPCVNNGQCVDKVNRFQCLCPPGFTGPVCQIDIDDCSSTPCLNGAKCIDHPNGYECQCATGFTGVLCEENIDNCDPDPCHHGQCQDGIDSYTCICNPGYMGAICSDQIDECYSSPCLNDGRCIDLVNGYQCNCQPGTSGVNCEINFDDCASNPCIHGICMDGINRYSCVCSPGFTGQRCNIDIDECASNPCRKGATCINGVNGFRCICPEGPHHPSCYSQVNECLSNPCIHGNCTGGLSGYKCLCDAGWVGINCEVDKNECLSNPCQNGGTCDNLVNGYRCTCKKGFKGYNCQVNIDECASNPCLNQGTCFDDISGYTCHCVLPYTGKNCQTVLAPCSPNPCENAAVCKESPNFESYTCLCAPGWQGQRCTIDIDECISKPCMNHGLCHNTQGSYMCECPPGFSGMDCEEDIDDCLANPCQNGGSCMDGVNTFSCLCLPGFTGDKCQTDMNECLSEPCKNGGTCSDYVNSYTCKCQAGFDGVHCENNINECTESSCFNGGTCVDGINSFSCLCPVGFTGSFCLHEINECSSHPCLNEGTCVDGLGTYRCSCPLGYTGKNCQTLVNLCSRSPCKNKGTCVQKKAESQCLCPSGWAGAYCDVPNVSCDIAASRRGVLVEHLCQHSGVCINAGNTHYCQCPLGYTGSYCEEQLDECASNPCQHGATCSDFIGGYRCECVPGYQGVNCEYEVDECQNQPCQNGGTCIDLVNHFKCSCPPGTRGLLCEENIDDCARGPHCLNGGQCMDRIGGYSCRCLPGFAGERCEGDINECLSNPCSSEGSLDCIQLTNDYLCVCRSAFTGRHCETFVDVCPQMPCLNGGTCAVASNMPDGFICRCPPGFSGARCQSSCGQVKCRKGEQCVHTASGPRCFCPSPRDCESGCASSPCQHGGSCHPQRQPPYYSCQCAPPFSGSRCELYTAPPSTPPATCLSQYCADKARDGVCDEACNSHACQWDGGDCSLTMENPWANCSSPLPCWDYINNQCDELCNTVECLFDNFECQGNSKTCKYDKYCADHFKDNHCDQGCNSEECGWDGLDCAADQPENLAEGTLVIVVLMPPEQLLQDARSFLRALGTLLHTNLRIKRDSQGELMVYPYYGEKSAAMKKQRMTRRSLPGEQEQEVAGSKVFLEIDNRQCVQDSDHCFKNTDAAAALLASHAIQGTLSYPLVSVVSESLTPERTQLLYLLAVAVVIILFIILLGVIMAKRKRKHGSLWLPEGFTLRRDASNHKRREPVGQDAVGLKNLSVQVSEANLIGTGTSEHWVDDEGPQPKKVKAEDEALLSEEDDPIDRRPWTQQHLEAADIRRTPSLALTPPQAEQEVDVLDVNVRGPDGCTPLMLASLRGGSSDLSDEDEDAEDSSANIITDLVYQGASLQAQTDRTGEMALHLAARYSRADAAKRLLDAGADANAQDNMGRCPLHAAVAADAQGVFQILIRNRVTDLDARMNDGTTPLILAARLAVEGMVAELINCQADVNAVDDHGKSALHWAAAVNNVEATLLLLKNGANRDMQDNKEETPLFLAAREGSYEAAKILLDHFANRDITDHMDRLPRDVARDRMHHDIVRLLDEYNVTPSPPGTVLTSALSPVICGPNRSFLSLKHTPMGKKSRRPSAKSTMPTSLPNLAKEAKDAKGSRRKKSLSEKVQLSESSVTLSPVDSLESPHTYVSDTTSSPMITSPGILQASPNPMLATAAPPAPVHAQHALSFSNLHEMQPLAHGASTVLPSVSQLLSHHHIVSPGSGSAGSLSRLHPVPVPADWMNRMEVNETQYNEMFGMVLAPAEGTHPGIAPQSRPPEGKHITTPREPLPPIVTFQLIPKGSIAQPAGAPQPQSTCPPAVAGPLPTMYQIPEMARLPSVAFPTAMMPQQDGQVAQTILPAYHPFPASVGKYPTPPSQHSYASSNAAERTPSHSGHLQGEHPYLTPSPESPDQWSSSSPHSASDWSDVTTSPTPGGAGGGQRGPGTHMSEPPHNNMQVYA

[6] = target: Pro-neuregulin-1, membrane-bound isoform (Homo sapiens) (UniProt Q02297); experiment: NRG1 binders on small-molecule microarrays, primary screen, psychiatric disease protein project, biochemical, small-molecule microarray, fluorescence 635/667 (AID 1075); details: NRG1 binding, 635 nm fluorescence, higher = more signal;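 note: score combines 667 nm spot fluorescence with signal to noise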
Sequence of Pro-neuregulin-1, membrane-bound isoform (Homo sapiens) (Q02297 whole entry, looked up, the tested form may be a part, canonical isoform): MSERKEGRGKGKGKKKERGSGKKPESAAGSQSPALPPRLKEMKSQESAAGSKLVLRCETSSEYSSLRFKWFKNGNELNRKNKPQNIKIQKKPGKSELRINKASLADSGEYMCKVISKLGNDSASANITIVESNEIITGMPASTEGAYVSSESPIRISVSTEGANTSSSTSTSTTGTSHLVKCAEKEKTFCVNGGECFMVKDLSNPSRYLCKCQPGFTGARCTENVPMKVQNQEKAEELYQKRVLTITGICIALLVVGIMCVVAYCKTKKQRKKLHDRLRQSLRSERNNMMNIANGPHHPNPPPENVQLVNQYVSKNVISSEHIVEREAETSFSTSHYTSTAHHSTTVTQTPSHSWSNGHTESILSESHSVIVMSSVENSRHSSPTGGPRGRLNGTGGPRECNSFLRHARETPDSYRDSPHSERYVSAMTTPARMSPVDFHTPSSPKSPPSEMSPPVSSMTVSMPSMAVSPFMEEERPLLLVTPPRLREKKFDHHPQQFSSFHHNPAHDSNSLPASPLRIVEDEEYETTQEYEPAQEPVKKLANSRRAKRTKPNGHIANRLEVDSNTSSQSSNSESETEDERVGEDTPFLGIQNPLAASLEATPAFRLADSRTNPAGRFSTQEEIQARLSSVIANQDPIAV

[7] = test system: Neuregulin-1 EGF-like domain; experiment: binders of neuregulin-1 EGF-like domain, primary screen, biochemical, small-molecule microarray, 635 nm fluorescence (AID 1081); details: small-molecule microarray binding, higher = more signal;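 note: binding of the protein to compounds printed on small-molecule microarray slides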
[8] = FRG1 promoter luciferase signal modulators, primary screen, FRG1 inhibition for FSHD, cell-based, C2C12 myotubes, firefly/Renilla luciferase, luminescence (AID 1084); details: higher = more signal, called active from +8 up or from −8 down
[9] = binders of probe aFST on microarray, primary screen, stem cell growth factor project, biochemical, small-molecule microarray, fluorescence 635/667 (AID 1086); details: higher = more signal;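 note: score merges 667 nm fluorescence with signal-to-noise of each printed compound spot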
[10] = binders of probe aHhip on microarray, primary screen, stem cell growth factor project, biochemical, small-molecule microarray, fluorescence 635/667 (AID 1087); details: higher = more signal;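 note: score merges spot fluorescence at 667nm with spot signal to noise ratio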

Row | SMILES | composite z-score [1] | composite z-score [2] | composite z-score [3] | composite z-score [4] | composite z-score [5] | composite z-score [6] | composite z-score [7] | z-score [8] | composite z-score [9] | composite z-score [10]
1 | CC(CO)N1C(=O)[C@@H]2C3C(=O)OCCC=C[C@H]3OC23C=CCN(c2ccc4ccccc4c2)C(=O)[C@@H]13 (stereo not given in full) | 0.265 and -1.11 | -1.36 and -0.483 | -0.0689 and -0.36 | -0.282 and -0.642 | -0.704 and -1.04 | 0.0944 and 1.21 | 0.713 and 1.19 | 0.544 (inactive) and 1.81 (inactive) | -0.0414 and 0.226 | -0.388 and -0.937
2 | CCCC[C@@H]1CN2[C@@H](CC[C@@H](C)[C@@H]2c2ccc(Br)cc2)C(=O)O1 | -0.519 and -0.353 | 0.191 and 0.217 | -0.111 and -0.0736 | 0.458 and 0.656 | 0.333 and 0.493 | 0.48 and 0.847 | 0.602 and 0.965 | 0.427 (inactive) and -0.286 (inactive) | 0.0218 and 0.0109 | -0.142 and -0.306
3 | CC(CO)N1C(=O)[C@@H]2C3C(=O)OCCC=C[C@H]3OC23C=CCN(Cc2ccccc2)C(=O)[C@@H]13 (stereo not given in full) | 0.144 and 0.708 | 1.03 and -0.0188 | -0.162 and -0.111 | -0.691 and 0.0659 | -1.24 and -0.565 | -0.852 and 1.22 | 1.08 and 0.738 | 0.587 (inactive) and 0.0791 (inactive) | -0.41 and -0.455 | -0.236 and -0.34
4 | CCOC(=O)C[C@H]1[C@H](OC(=O)c2ccccc2-c2ccccc2)[C@@H](NC(=O)c2ccccc2)c2cc(OCCCO)ccc2N1C(=O)c1ccc2ccccc2n1 | -0.0767 and -0.127 | 0.455 and 0.0871 | 0.0047 and -0.094 | 0.507 and 0.191 | 0.708 and 0.964 | -0.106 and 0.749 | 0.738 and 0.565 | -0.129 (inactive) and -0.113 (inactive) | 0.214 and 0.306 | 0.347 and -0.0994
5 | CCOC(=O)[C@@H]1CC=C2CC1C(=O)N1CCC[C@@H]1[C@H]2O[Si](C)(C)C(C)(C)C (stereo not given in full) | -0.116 and -0.386 | -0.323 and -0.427 | -0.157 and -0.282 | -0.833 and -1.22 | -1.16 and -1.46 | -0.653 and -0.709 | -1.69 and -0.727 | 0.678 (inactive) and -1.08 (inactive) | -0.0907 and -1.25 | -0.0994 and -0.252
6 | C=CCN(C(=O)C(c1cccs1)N(CCOCCO)C(=O)/C=C\C(=O)O)C(C)(C)C (stereo not given) | 0.982 and 1.01 | -0.718 and -0.131 | -0.228 and -0.192 | -0.708 and -0.376 | -1.28 and -1.44 | -0.395 and -0.988 | 0.484 and 0.745 | -0.0773 (inactive) and -0.143 (inactive) | -0.78 and -1.06 | -0.277 and -0.169
7 | C=CCN(C(=O)C(c1cccs1)N(C(=O)/C=C\C(=O)O)c1ccc(CCO)cc1)C(C)(C)C (stereo not given) | 0.396 and 0.476 | -0.534 and -0.804 | -0.212 and -0.192 | -0.439 and -1.66 | -0.898 and -1.52 | 1.04 and 2.28 | 0.71 and 1.3 | 1.28 (inactive) and 0.16 (inactive) | -0.23 and -0.706 | -0.0618 and -0.134
8 | C[N+](C)(C)CCCCNC(=O)[C@@H]1C[C@@H]2C(=O)N[C@@H](CCCC[N+](C)(C)C)C(=O)N2[C@@H]1c1cccc(OCCO)c1 | -0.0301 and -0.304 | 2.1 and 2.23 | -0.0909 and -0.0573 | 1.07 and 1.2 | 0.556 and 0.0462 | -0.181 and -0.179 | 1.07 and 1.16 | -0.101 (inactive) and 0.844 (inactive) | 0.311 and 0.464 | 0.463 and -0.0994
9 | COC(=O)[C@@]1(Cc2ccc(OC)cc2)[C@H]2c3cc(C(=O)N(C)C)n(Cc4ccc(O)c(OC)c4)c3C[C@H]2CN1C(=O)c1ccccc1 | 0.332 and 0.233 | 0.703 and 0.13 | -0.169 and 0.176 | 0.123 and 1.17 | 1.64 and 1.68 | 2.15 and 1.85 | 1.32 and 1.22 | 2.53 (inactive) and -0.466 (inactive) | 0.808 and 1.15 | 0.329 and 0.483
10 | CC(C)OC(=O)C=C1C[C@@H](c2cccc(C(F)(F)F)c2)O[C@@H](c2cccc(C(F)(F)F)c2)O1 | 0.0946 and 0.128 | 0.297 and 1.36 | 0.0043 and -0.13 | 0.884 and -0.153 | -0.27 and -0.628 | 1.13 and 0.36 | 1.01 and 1.08 | -0.0881 (inactive) and -0.227 (inactive) | -0.0032 and -0.598 | -0.236 and -0.253
11 | CCC[C@@H]1C[C@@]1(CCC)[C@@H](NC(=O)c1ccc(-c2ccccc2)cc1)c1cccc(Cl)c1 | 2.36 and 0.236 | 0.995 and -0.712 | 0.736 and -0.171 | -0.636 and 0.226 | -1.01 and 1.53 | -0.612 and 1.2 | -0.62 and 1.11 | -1 (inactive) and 0.245 (inactive) | 1.96 and 0.48 | 2.73 and 0.663
12 | CCOC(=O)[C@H](CC(C)C)NC(=O)CCC1CC(OC(=O)NCc2cccc3ccccc23)CC2(CCCC(COC(=O)NCc3ccccc3)O2)O1 (stereo not given in full) | -0.289 | -0.0297 | -0.116 | 0.129 | -0.362 | -0.421 | -0.0852 | 2.99 (inactive) | -0.0955 | -0.143
13 | CC(C)=CCCC(C)=CCON=C1C[C@@H](O)[C@@H](O)[C@@H]2[C@@H]3C(=O)N([C@@H](C)c4ccccc4)C(=O)[C@@H]3CC[C@H]12 | -0.372 | 0.384 | -0.044 | 0.573 | 0.744 | 1.13 | 0.751 | -0.763 (inactive) | 0.503 | 0.0627
14 | CCCC[C@@H]1CN2[C@H](c3ccc(Br)cc3)[C@@H](C)CC[C@H]2C(=O)O1 | -0.419 and -0.254 | -0.309 and 0.41 | -0.129 and -0.103 | -0.0574 and -0.132 | -0.118 and -0.134 | 0.0412 and -0.139 | -0.246 and -0.605 | -1.09 (inactive) and 0.204 (inactive) | -0.0739 and -0.0224 | 0.0264 and -0.0237
